Laboratory results: publication PMC7826789 (International Journal of Molecular Sciences, 2021)

What was measured:
Details in all cases: Compound Concentration (nM):1000
[1] = tested on: T1, MRCKA
T1 construct: gene CDC42BPA

[2] = tested on: T2, MRCKB
T2 construct: gene CDC42BPB

[3] = tested on: MST1R
[4] = tested on: T3, MST1
T3 construct: gene STK4

[5] = tested on: T4, MST2
T4 construct: gene STK3

[6] = tested on: T5, MST3
T5 construct: gene STK24

[7] = tested on: MST4
[8] = tested on: MTOR
[9] = tested on: MUSK
[10] = tested on: MYLK2
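Further: KINOMEscan scanMAX binding as percent activity remaining versus control; lower means stronger binding.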

| SMILES | Percent Control [1] [%] | Percent Control [2] [%] | Percent Control [3] [%] | Percent Control [4] [%] | Percent Control [5] [%] | Percent Control [6] [%] | Percent Control [7] [%] | Percent Control [8] [%] | Percent Control [9] [%] | Percent Control [10] [%] |
| --- | --- | --- | --- | --- | --- | --- | --- | --- | --- | --- |
| CC(C)COC(=O)c1ccc2c(c1)/C(=C/Nc1ccc(S(N)(=O)=O)cc1)C(=O)N2 [GW416981X] | 100 | 100 | 100 | 100 | 1.1 | 98 | 31 | 100 | 100 | 100 |
| COc1ccc2c(-c3ccnc(Nc4cccc(OC(F)(F)F)c4)n3)cnn2n1 [GW810372X] | 100 | 99 | 100 | 100 | 100 | 98 | 60 | 100 | 100 | 100 |
| COc1cc(C=NNc2ncnc3c2cnn3-c2ccccc2)ccc1O [GW513184X] | 100 | 100 | 29 | 100 | 94 | 100 | 58 | 93 | 100 | 43 |
| Cc1cc(O)cc(C)c1/C=C/c1cncc(C(N)=O)c1 [GW435821X] | 100 | 100 | 100 | 100 | 100 | 100 | 69 | 100 | 100 | 100 |
| Cl.O=C(Nc1ccc(Oc2ccc3[nH]c(NC(=O)c4ccccc4)nc3c2)cc1)Nc1cc(C(F)(F)F)ccc1F [GW709042A] | 85 | 90 | 100 | 73 | 100 | 100 | 69 | 82 | 19 | 91 |
| COc1cc(C)c(N(C)C(=O)CN(C)C)cc1Nc1nc(Nc2cccc(F)c2C(N)=O)c2cc[nH]c2n1 [GSK2219385] | 100 | 94 | 100 | 100 | 85 | 93 | 100 | 100 | 84 | 100 |
| NS(=O)(=O)c1ccc(N/N=C2\C(=O)Nc3ccc(C(=O)NCCc4c[nH]cn4)cc32)cc1 [GW300660X] | 100 | 100 | 100 | 100 | 60 | 100 | 25 | 91 | 100 | 100 |
| COc1cc2ncn(-c3cc(O[C@H](C)c4ccccc4Cl)c(C(N)=O)s3)c2cc1OC [GSK237701A] | 89 | 96 | 94 | 43 | 0 | 93 | 91 | 100 | 89 | 45 |
| Cl.O=C(Nc1ccc(Oc2ccc3[nH]c(NC(=O)c4ccco4)nc3c2)cc1)Nc1cc(C(F)(F)F)ccc1F [GW683134A] | 94 | 89 | 100 | 100 | 100 | 100 | 87 | 100 | 5.6 | 38 |
| CCc1ccc(Oc2nccc(-c3c(-c4ccc(F)cc4)ncn3C3CCNCC3)n2)cc1 [SB-242719] | 68 | 17 | 100 | 88 | 66 | 90 | 61 | 89 | 100 | 80 |
| CN(C)CCNC(=O)Nc1ccc(N(C)c2ccnc(Nc3ccc(CS(C)(=O)=O)cc3)n2)cc1.Cl [GW830900A] | 95 | 96 | 100 | 100 | 100 | 91 | 66 | 97 | 78 | 100 |
| COc1ccc(COc2ccc(Cc3cnc(N)nc3N)cc2OC)cc1 [GW632580X] | 100 | 100 | 100 | 85 | 73 | 97 | 90 | 96 | 100 | 100 |
| COc1cc(N2CCN(C(C)C)CC2)ccc1Nc1nc(Nc2ccc(F)cc2C(=O)NC[C@@H](O)CO)c2cc[nH]c2n1 [GSK1392956A] | 100 | 100 | 100 | 100 | 92 | 90 | 94 | 100 | 100 | 100 |
| C/C(Nc1ccc(S(N)(=O)=O)cc1)=C1/C(=O)Nc2ccccc21 [GW335962X] | 100 | 92 | 100 | 82 | 100 | 27 | 8.4 | 96 | 100 | 100 |
| COC(=O)Nc1nc2ccc(Oc3ccc(NC(=O)Nc4cc(C(F)(F)F)ccc4F)cc3)cc2s1.Cl [GW693917A] | 90 | 96 | 100 | 100 | 100 | 95 | 72 | 100 | 9.7 | 47 |
| NS(=O)(=O)c1ccc(Nc2ncc(-c3ccccc3)o2)cc1 [GW572399X] | 100 | 100 | 100 | 100 | 100 | 100 | 65 | 88 | 100 | 100 |
| NS(=O)(=O)c1ccc(N/N=C2\C(=O)Nc3ccc(Cl)cc32)cc1 [GW280670X] | 100 | 100 | 100 | 100 | 100 | 100 | 63 | 100 | 100 | 100 |
| O=C(Nc1n[nH]c2nc(-c3ccc(O)cc3)c(Br)cc12)C1CC1 [SB-725317] | 100 | 100 | 100 | 100 | 100 | 100 | 77 | 100 | 100 | 5.9 |
| COc1cccc(-c2c[nH]c3c(N/N=C/c4ccncc4)ncnc23)c1 [GW814408X] | 100 | 100 | 88 | 100 | 100 | 74 | 21 | 100 | 100 | 68 |
| CN(C)c1cc2c(Nc3ccc4c(cnn4Cc4ccccc4)c3)ncnc2cn1 [GW282974X] | 100 | 84 | 100 | 100 | 83 | 90 | 83 | 100 | 95 | 98 |

| SMILES | Percent Control [1] [%] | Percent Control [2] [%] | Percent Control [3] [%] | Percent Control [4] [%] | Percent Control [5] [%] | Percent Control [6] [%] | Percent Control [7] [%] | Percent Control [8] [%] | Percent Control [9] [%] | Percent Control [10] [%] |
| --- | --- | --- | --- | --- | --- | --- | --- | --- | --- | --- |
| NS(=O)(=O)c1ccc(N/N=C2\C(=O)Nc3ccc(C(=O)NCc4ccncc4)cc32)cc1 [GW300657X] | 100 | 98 | 100 | 100 | 45 | 73 | 75 | 97 | 83 | 100 |
| COc1ccc2[nH]c3c4[nH]c5ccc(OC)cc5c4c4c(c3c2c1)C(=O)NC4=O [GW296115X] | 76 | 89 | 93 | 100 | 82 | 76 | 85 | 100 | 83 | 82 |
| Nc1ncnc2occ(-c3ccc(NC(=O)Nc4cc(C(F)(F)F)ccc4F)cc3)c12 [GW770249X] | 100 | 100 | 100 | 100 | 83 | 82 | 59 | 100 | 1.4 | 83 |
| Cl.c1ccc(Cc2nc3ccc(Nc4ncnc5ccccc45)cc3[nH]2)cc1 [GR269666A] | 100 | 100 | 100 | 100 | 100 | 100 | 100 | 100 | 100 | 100 |
| Cl.O=C(O[C@H]1CN[C@H](C#Cc2cc3ncnc(Nc4ccc5c(cnn5Cc5ccccc5)c4)c3s2)C1)N1CCOCC1 [GSK200398A] | 100 | 86 | 100 | 100 | 100 | 83 | 100 | 100 | 100 | 100 |
| CCn1c(-c2nonc2N)nc2c(C#CC(C)(C)O)nc(OCCNC)cc21.Cl [GSK949675] | 100 | 100 | 100 | 100 | 100 | 100 | 100 | 85 | 100 | 98 |
| COc1ccc2cc(-c3c(-c4ccncc4)nc(-c4ccc(S(C)(=O)=O)cc4C)n3C)ccc2c1 [SB-633825] | 93 | 88 | 85 | 66 | 60 | 100 | 82 | 100 | 99 | 100 |
| COc1cc(/C=N/Nc2ncnc3[nH]ncc23)ccc1O [GW578748X] | 100 | 100 | 100 | 100 | 86 | 93 | 20 | 96 | 100 | 81 |
| O=C1Nc2ccc(C(=O)c3ccco3)cc2C1=Cc1cc(Cl)c(O)c(Cl)c1 [GW406108X] | 100 | 100 | 100 | 93 | 0 | 86 | 79 | 100 | 100 | 100 |
| C[C@@H](Oc1cc(-n2cnc3ccc(OC4CCN(C)CC4)cc32)sc1C(N)=O)c1ccccc1Cl [GSK579289A] | 100 | 88 | 100 | 77 | 24 | 84 | 59 | 95 | 85 | 48 |
| CN1CCN(C(=O)c2ccc(NC(=O)Nc3ccc(N(C)c4ccnc(Nc5ccc(CS(C)(=O)=O)cc5)n4)cc3)cc2)CC1.Cl [GW830263A] | 89 | 86 | 41 | 96 | 16 | 47 | 11 | 100 | 11 | 36 |
| COc1cc2ncnc(Nc3ccc4c(cnn4Cc4ccccc4)c3)c2cc1OC.Cl [GW282449A] | 100 | 100 | 100 | 100 | 100 | 100 | 94 | 100 | 100 | 100 |
| CC1=C(C(=O)Nc2ccc3[nH]ncc3c2)C(c2ccc(Cl)c(Cl)c2)CC(=O)N1 (stereo not shown) [GSK299115A] | 100 | 75 | 91 | 90 | 94 | 70 | 66 | 100 | 100 | 100 |
| Cl.O=S1CCN(Cc2ccc(-c3ccc4ncnc(Nc5ccc(OCc6ccccc6)c(F)c5)c4c3)o2)CC1 [GW576924A] | 100 | 100 | 100 | 100 | 100 | 100 | 100 | 100 | 100 | 100 |
| COc1ccccc1-c1cc(/C=C2\C(=O)Nc3ncc(Br)cc32)cc(Br)c1O [GW442130X] | 100 | 100 | 100 | 100 | 95 | 100 | 100 | 77 | 100 | 97 |
| COc1cccc(-n2ncc3c(N/N=C/c4ccncc4)ncnc32)c1 [GW784752X] | 100 | 100 | 100 | 100 | 100 | 93 | 74 | 100 | 100 | 91 |
| CCS(=O)(=O)c1ccc(OC)c(Nc2ncc(-c3cccc(OC)c3)o2)c1 [GW580509X] | 100 | 100 | 100 | 100 | 100 | 100 | 100 | 100 | 100 | 100 |
| CCS(=O)(=O)c1ccc(OC)c(Nc2ncc(-c3cccc(F)c3)o2)c1 [GW621970X] | 100 | 100 | 100 | 100 | 100 | 100 | 93 | 100 | 100 | 98 |
| NS(=O)(=O)c1ccc(N/N=C2\C(=O)Nc3ccc(-c4cnco4)cc32)cc1 [GW276655] | 100 | 98 | 92 | 100 | 40 | 77 | 53 | 100 | 100 | 73 |
| CC1=C(C(=O)Nc2ccc3[nH]ncc3c2)C(c2ccc3ccccc3c2)CC(=O)N1 (stereo not shown) [GSK270822A] | 100 | 85 | 46 | 93 | 73 | 90 | 53 | 100 | 95 | 100 |
